MARV entry inh = qHTS for inhibitors of binding or entry into cells for Marburg Virus | Marburg virus pseudotyped entry inhibition, cell reporter | Potency, µM (doses to about 37.8 µM), hits mostly inhibitors | 300,000 compounds, 1.8% hits | AID 540276, 2011; calls by dose curve; tested in HEK293 cells
LASV entry inh = qHTS for Inhibitors of binding or entry into cells for Lassa Virus; Lassa virus pseudotype entry inhibition, cell reporter; 300,000 compounds, 1.2% hits; Potency, µM (series often up to 37.9 µM), hits mostly inhibitors; calls by dose curve; tested in HEK293 cells; note: nearly all actives have a fitted effect of over 50% in size
HCMV inh = qHTS Assay for inhibitors of the human cytomegalovirus (HCMV); HFF cells, HCMV-luciferase reporter, 72 h; hits give low values; activity change, negative = inhibition, % at 57.5 µM; 410,000 compounds, 4.5% hits; AID 1259415, 2018; in the data active = activity change below about -60%; inconclusive = no clear call, values can overlap the other calls; inactive = above about -39%
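Steps: HFFs plated, 16 h 37C; compounds added; HCMV-luciferase added to MOI 1 PFU/cell; 72 h 37C; OneGlo reagent, 5 min room temperature; luminescence read, normalized to controls.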
FMDV inh = High Throughput Screening for Foot and Mouth Disease Virus Antivirals; FMDV antiviral cell-based qHTS; Potency, µM (top dose mostly 57.9 µM), most hits filed as inhibitors; AID 1159524, 2015; 410,000 compounds, 1.2% hits; calls by dose curve; tested in HEK293T cells; note: read-out not given here; nearly all actives have a fitted effect of over 45% in size
Of the large screens only hits and unclear results are named; the others gave an inactive call. A selection: hits, their analogues and other compounds. The true share with any hit is near 6.2%.

COc1cccc(CN(C)C[C@@H]2OCc3ccccc3-c3c(n(C)c4ccccc34)C(=O)N([C@@H](C)CO)C[C@H]2C)c1	HCMV inh -105, FMDV inh inconclusive (no result: MARV entry inh, LASV entry inh)
CC(=O)Nc1ccc(C2Nc3cc(C)c(C)cc3NC3=C2C(=O)CC(C)(C)C3)cc1 (centres undefined)	none (no result: MARV entry inh, LASV entry inh)
CCOc1cccc(-c2nnc3n2N=C(c2cc(OC)ccc2OC)CS3)c1	FMDV inh inconclusive
CN(C)c1cc[n+](CC(=O)Nc2ccc(OC(F)F)cc2)cc1	MARV entry inh inconclusive, HCMV inh -65, FMDV inh inconclusive
CC(=O)c1cccc(NC(=O)Nc2ccccc2)c1	MARV entry inh inconclusive
COc1ccccc1NC(=O)CSc1nc2ccccc2c(=O)n1C	HCMV inh inconclusive, FMDV inh 14µM (no result: MARV entry inh, LASV entry inh)
Cc1cccc(NC(=O)c2ccc(N3C(=O)C4C5C=CC(C6CC56)C4C3=O)cc2)c1 (centres undefined)	FMDV inh 25.1µM (no result: MARV entry inh, LASV entry inh)
COc1cc(/C=C2\C(=O)ON=C2c2ccc(Cl)cc2)ccc1O	MARV entry inh inconclusive, FMDV inh 25µM
O=C(CSc1nc(=O)n(CCN2CCOCC2)c2c1CCC2)Nc1ccc(OC(F)(F)F)cc1	HCMV inh -60.0, FMDV inh inconclusive
Cc1cc(C)n(-c2nc(NC(C)(C)C)nc(NC(C)(C)C)n2)n1	MARV entry inh inconclusive, HCMV inh inconclusive, FMDV inh inconclusive
CN(C)CCNC(=O)c1cccc2ccc(-c3ccc(-c4ccccc4)cc3)nc12	MARV entry inh inconclusive, LASV entry inh inconclusive
COc1ccccc1N1CCN(CC(O)COc2ccc(C)cc2C(C)(C)C)CC1 (centres undefined)	MARV entry inh inconclusive, HCMV inh -67
CS(=O)(=O)Nc1ccc(C(=O)Nc2ccc(S(=O)(=O)N3CCCCC3)cc2)cc1	HCMV inh -76.5
COc1ccc(/C=N/NC(=O)c2ccc(Br)cc2)c(OC)c1	HCMV inh inconclusive
Cc1c(C(=O)N2CCN(S(=O)(=O)c3ccccc3)CC2)oc2ccccc12	MARV entry inh inconclusive, HCMV inh inconclusive
COc1ccc(-c2coc3ncnc(N)c23)cc1	none (no result: MARV entry inh, HCMV inh, FMDV inh)
CCOc1c(OC(C)=O)ccc(/C=C/c2ccc3cccc(OC(C)=O)c3n2)c1[N+](=O)[O-]	LASV entry inh inconclusive
CC1CC(C)CN(C(=O)c2ccc3c(c2NCCO)C(=O)c2ccccc2C3=O)C1 (centres undefined)	MARV entry inh 10µM, LASV entry inh inconclusive
COc1ccc(C2CC(=O)c3cnc4c(-c5ccccc5)c(C)nn4c3C2)cc1OC (centres undefined)	none
Cc1cc(C)c2nc(-c3ccccn3)cc(C(=O)NCc3ccc(S(N)(=O)=O)cc3)c2c1	MARV entry inh 11µM, LASV entry inh inconclusive
COc1ccc(C(=O)c2ccccc2)c2c(O)ccc(C(=O)c3ccccc3)c12	MARV entry inh 14.1µM, LASV entry inh inconclusive, HCMV inh -78.9, FMDV inh 12.6µM
CCC(C(=O)Nc1ccc(C)c(Cl)c1)n1c(=O)c(-c2ccccc2NC(C)=O)nc2ccccc21 (centres undefined)	HCMV inh -97, FMDV inh inconclusive
CC1CCc2nc(NC(=O)CSc3nc4ccccc4o3)sc2C1 (centres undefined)	LASV entry inh inconclusive, HCMV inh -85.1, FMDV inh inconclusive
Clc1ccc(CN2CCN(c3ncnc4scc(-c5cccs5)c34)CC2)cc1	MARV entry inh inconclusive, LASV entry inh inconclusive, HCMV inh -98, FMDV inh inconclusive
COc1ccc(C(C)(C)C)cc1NC(=O)c1[nH]c(C)c(C(C)=O)c1C	MARV entry inh 10µM, LASV entry inh 11µM
COC(=O)c1[nH]c(C)c(/C(O)=C2\C(=O)C(=O)N(CCN3CCOCC3)C2c2ccccc2OC)c1C (centres undefined)	none
O=C1c2ccccc2C(Nc2cccc(C(F)(F)F)c2)N1Cc1ccco1 (centres undefined)	MARV entry inh 14µM, LASV entry inh inconclusive, FMDV inh inconclusive
COc1ccc(/C=C/C2=CCN(Cc3ccc(OC)cc3)CC2)cc1	MARV entry inh 4.5µM, HCMV inh inconclusive
CCOC(=O)C1CCN(c2c([N+](=O)[O-])c(C(Cl)Cl)nn2-c2ccccc2)CC1	LASV entry inh 9.2µM (no result: FMDV inh)
CC(C#N)Sc1ccc(S(=O)(=O)N(C)C2CCCCC2)cn1 (centres undefined)	HCMV inh -61.6 (no result: MARV entry inh, LASV entry inh)
CCCc1cc(=O)n2[nH]c(NC(=O)c3ccc(C(C)(C)C)cc3)nc2n1	none
Cc1ccc(S(=O)(=O)N2CCCc3ccccc32)cc1	none (no result: MARV entry inh, LASV entry inh)
COc1ccc(C(=O)N/C(=C\c2ccc(-c3cccc([N+](=O)[O-])c3)o2)C(=O)NCCCN2CCOCC2)cc1	FMDV inh inconclusive (no result: MARV entry inh, LASV entry inh)
O=C(c1ccc(COc2ccc(F)cc2)o1)n1cc(Br)cn1	none
CCS(=O)(=O)N1N=C(c2cccc(NS(C)(=O)=O)c2)CC1c1ccc(C)cc1 (centres undefined)	none
C/C(=N\Nc1nc(C)cc(C)n1)c1ccc(N2CCOCC2)cc1	HCMV inh -68.6 (no result: MARV entry inh, LASV entry inh)
CC(=O)c1ccc(N2CCN(C(=O)Nc3ccc(C(C)C)cc3)CC2)cc1	MARV entry inh 3.16µM, LASV entry inh inconclusive, HCMV inh -82.3, FMDV inh 14.1µM
C=C1C(=O)[C@]23C[C@H]1CC[C@H]2[C@]1(C)[C@@H](OC(C)=O)CC[C@@](C)(C(=O)O)[C@H]1C[C@@H]3OC(C)=O	FMDV inh inconclusive (no result: MARV entry inh, LASV entry inh)
Cn1c(=O)[nH]c(=O)c2c1nc(N1CCNCC1)n2Cc1ccccc1	MARV entry inh inconclusive, LASV entry inh inconclusive
CC(C)c1ccc(C(=O)Nc2ccc(N3CCOCC3)cc2)cc1	MARV entry inh inconclusive, HCMV inh -66.0
Cc1nn(CC(=O)NCc2ccco2)c(=O)c2nn(-c3ccccc3)c(C)c12	none (no result: MARV entry inh)
N#Cc1c(N2CCCC(O)C2)nc(N)c2c(N)nc3c(c12)CC(=O)N3C12CC3CC(CC(C3)C1)C2 (centres undefined)	MARV entry inh inconclusive, LASV entry inh 8.2µM
COc1ccc(Oc2nnnn2-c2ccccc2)cc1	LASV entry inh inconclusive
CCOc1ccccc1NS(=O)(=O)c1cn(C)nc1C	none
Cc1cc(=O)n2c3c(c4c(cc13)c(CN(C)C)cc(=O)n4C)OC2	MARV entry inh inconclusive, HCMV inh -72.0
Cc1ccc(NC(=O)Cn2ncn3c(cc4ccccc43)c2=O)c(C)c1	none (no result: LASV entry inh)
CCNC(=S)NNC(=O)c1c(Cl)c(C)nn1C	none
Cc1ccc(C)c(N2CCN(C(=O)c3cc4sccc4n3C)CC2)c1	MARV entry inh 18µM, LASV entry inh inconclusive, FMDV inh inconclusive
CCOC(=O)c1c(NC(=O)c2cc(-c3ccc(Br)cc3)on2)sc(C(C)=O)c1C	MARV entry inh inconclusive
COc1ccccc1NC(=O)N(C)C[C@@H]1Oc2ncc(Br)cc2C(=O)N([C@H](C)CO)C[C@@H]1C	none (no result: MARV entry inh, LASV entry inh)
c1ccc(-c2ccc(-c3nc(-c4ccccn4)no3)cc2)cc1	MARV entry inh inconclusive, LASV entry inh inconclusive, HCMV inh -95, FMDV inh 2.8µM
Cc1cc(Cl)ccc1NC(=O)CN1CCC(C(O)(c2ccccc2)c2ccccc2)CC1	MARV entry inh inconclusive, LASV entry inh inconclusive, HCMV inh -67.1
O=Cc1ccc(-c2ccc(Cl)cc2Cl)[nH]1	none
CCCNS(=O)(=O)c1cc(-c2nn3c(C)nnc3c3ccccc23)ccc1C	MARV entry inh inconclusive, LASV entry inh inconclusive
Cc1ccc(-c2csc(N/N=C/c3ccco3)n2)c(C)c1	MARV entry inh 1.78µM, LASV entry inh 3.26µM, HCMV inh inconclusive
CN1CCC(N(C)C(=O)/C=C/c2cn(-c3ccccc3)nc2-c2cccs2)CC1	MARV entry inh inconclusive, LASV entry inh inconclusive, HCMV inh -111
Nc1cc2ccncc2c2ccccc12	HCMV inh -95.6 (no result: MARV entry inh, LASV entry inh)
Cc1ccc(OCCCN2CCOCC2)c([N+](=O)[O-])c1	none
CCn1c(=O)cc(SCC(=O)Nc2ccc(C)cn2)c2ccccc21	HCMV inh -95 (no result: MARV entry inh, LASV entry inh)

Bioassay records (PubChem BioAssay)
